{
  "source": "paper PMC8384837",
  "about": "“Expanding the binding specificity for RNA recognition by a PUF domain”",
  "assay_in_all_cases": "yeast three-hybrid, YBZ-1, SC-Leu-His + 0.5 mM 3-AT, 4 days",
  "conditions_in_all_cases": "tags: N-Gal4 AD-HA kept; label: inside an RPR1-promoter hybrid RNA with tandem MS2 sites; ssRNA",
  "key": {"PUM1 PUF domain R4-CPL": {"target": "PUM1 PUF domain R4-CPL (Homo sapiens, UniProt Q14671 828-1176, N971C;H972P;Q975L)", "sequence (Q14671 828-1176 N971C/H972P/Q975L)": "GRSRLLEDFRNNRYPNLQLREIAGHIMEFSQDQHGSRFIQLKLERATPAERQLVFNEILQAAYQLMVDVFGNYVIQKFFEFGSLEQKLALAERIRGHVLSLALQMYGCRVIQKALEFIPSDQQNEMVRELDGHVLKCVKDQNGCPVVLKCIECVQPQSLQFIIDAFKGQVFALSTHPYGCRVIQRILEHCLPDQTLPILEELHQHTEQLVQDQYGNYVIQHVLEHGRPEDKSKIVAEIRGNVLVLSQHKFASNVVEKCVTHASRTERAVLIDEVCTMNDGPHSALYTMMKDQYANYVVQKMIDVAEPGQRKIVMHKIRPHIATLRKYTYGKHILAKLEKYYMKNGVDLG", "method_in_brief": "(§1)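 Each repeat of the Pumilio-1 PUF domain was randomized at its three base-contacting residues, and these libraries were co-expressed from a centromeric plasmid with matching RNA elements in strain YBZ-1. After four days on SC-Leu (input) or SC-Leu-His + 0.5 mM 3-AT (selection), the repeat regions were PCR-amplified and Illumina-sequenced. The interaction score compares variant frequency between input and selection as a log change, computed in log2 with a pseudocount of 1 for absent variants.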"}, "PUM1 PUF domain R3-YRS": {"target": "PUM1 PUF domain R3-YRS (Homo sapiens, UniProt Q14671 828-1176, C935Y;Q939S)", "sequence (Q14671 828-1176 C935Y/Q939S)": "as the sequence (Q14671 828-1176 N971C/H972P/Q975L) above, with C108Y, Q112S, C144N, P145H, L148Q counted along it", "method_in_brief": "as §1"}, "PUM1 PUF domain R3-CNT": {"target": "PUM1 PUF domain R3-CNT (Homo sapiens, UniProt Q14671 828-1176, R936N;Q939T)", "sequence (Q14671 828-1176 R936N/Q939T)": "as the sequence (Q14671 828-1176 N971C/H972P/Q975L) above, with R109N, Q112T, C144N, P145H, L148Q counted along it", "method_in_brief": "as §1"}, "PUM1 PUF domain R5-KSN": {"target": "PUM1 PUF domain R5-KSN (Homo sapiens, UniProt Q14671 828-1176, C1007K;R1008S;Q1011N)", "sequence (Q14671 828-1176 C1007K/R1008S/Q1011N)": "as the sequence (Q14671 828-1176 N971C/H972P/Q975L) above, with C144N, P145H, L148Q, C180K, R181S, Q184N counted along it", "method_in_brief": "as §1"}, "PUM1 PUF domain R2-AVA": {"target": "PUM1 PUF domain R2-AVA (Homo sapiens, UniProt Q14671 828-1176, N899A;Y900V;Q903A)", "sequence (Q14671 828-1176 N899A/Y900V/Q903A)": "as the sequence (Q14671 828-1176 N971C/H972P/Q975L) above, with N72A, Y73V, Q76A, C144N, P145H, L148Q counted along it", "method_in_brief": "as §1"}, "PUM1 PUF domain R3-YWR": {"target": "PUM1 PUF domain R3-YWR (Homo sapiens, UniProt Q14671 828-1176, C935Y;R936W;Q939R)", "sequence (Q14671 828-1176 C935Y/R936W/Q939R)": "as the sequence (Q14671 828-1176 N971C/H972P/Q975L) above, with C108Y, R109W, Q112R, C144N, P145H, L148Q counted along it", "method_in_brief": "as §1"}, "PUM1 PUF domain R1-YKR": {"target": "PUM1 PUF domain R1-YKR (Homo sapiens, UniProt Q14671 828-1176, S863Y;R864K;Q867R)", "sequence (Q14671 828-1176 S863Y/R864K/Q867R)": "as the sequence (Q14671 828-1176 N971C/H972P/Q975L) above, with S36Y, R37K, Q40R, C144N, P145H, L148Q counted along it", "method_in_brief": "as §1"}, "PUM1 PUF domain R1-RRR": {"target": "PUM1 PUF domain R1-RRR (Homo sapiens, UniProt Q14671 828-1176, S863R;Q867R)", "sequence (Q14671 828-1176 S863R/Q867R)": "as the sequence (Q14671 828-1176 N971C/H972P/Q975L) above, with S36R, Q40R, C144N, P145H, L148Q counted along it", "method_in_brief": "as §1"}, "PUM1 PUF domain R8-RHN": {"target": "PUM1 PUF domain R8-RHN (Homo sapiens, UniProt Q14671 828-1176, N1122R;Y1123H;Q1126N)", "sequence (Q14671 828-1176 N1122R/Y1123H/Q1126N)": "as the sequence (Q14671 828-1176 N971C/H972P/Q975L) above, with C144N, P145H, L148Q, N295R, Y296H, Q299N counted along it", "method_in_brief": "as §1"}, "PUM1 PUF domain R4-FGQ": {"target": "PUM1 PUF domain R4-FGQ (Homo sapiens, UniProt Q14671 828-1176, N971F;H972G)", "sequence (Q14671 828-1176 N971F/H972G)": "as the sequence (Q14671 828-1176 N971C/H972P/Q975L) above, with C144F, P145G, L148Q counted along it", "method_in_brief": "as §1"}},
  "data": [
    {"sequence": "GGCUAGAACUAGUGGAUCCCCCGGCGCCCGGCGGCUCGAGCCCGGGUAAGUGUAAAUAGUCUGCAUGCCGCCGGGCGCCAUGCCUGCAGGUCGACUCUAGAAAACAUG", "values": [
      {"measurement": "binding signal", "setting": "PUM1 PUF domain R4-CPL", "value": "3.68 log2 enrichment (interaction score)"},
      {"measurement": "binding signal", "setting": "PUM1 PUF domain R3-YRS", "value": "1.29 log2 enrichment (interaction score)"},
      {"measurement": "binding signal", "setting": "PUM1 PUF domain R3-CNT", "value": "2.18 log2 enrichment (interaction score)"}
    ]},
    {"sequence": "GGCUAGAACUAGUGGAUCCCCCGGCGCCCGGCGGCUCGAGCCCGGGUAAGUGUCAAUAGUCUGCAUGCCGCCGGGCGCCAUGCCUGCAGGUCGACUCUAGAAAACAUG", "values": [
      {"measurement": "binding signal", "setting": "PUM1 PUF domain R5-KSN", "value": "3.85 log2 enrichment (interaction score)"}
    ]},
    {"sequence": "GGCUAGAACUAGUGGAUCCCCCGGCGCCCGGCGGCUCGAGCCCGGGUAAGUGUAAAGAGUCUGCAUGCCGCCGGGCGCCAUGCCUGCAGGUCGACUCUAGAAAACAUG", "values": [
      {"measurement": "binding signal", "setting": "PUM1 PUF domain R2-AVA", "value": "2.41 log2 enrichment (interaction score)"}
    ]},
    {"sequence": "GGCUAGAACUAGUGGAUCCCCCGGCGCCCGGCGGCUCGAGCCCGGGUAAGUGUAAGUAGUCUGCAUGCCGCCGGGCGCCAUGCCUGCAGGUCGACUCUAGAAAACAUG", "values": [
      {"measurement": "binding signal", "setting": "PUM1 PUF domain R3-YWR", "value": "5.62 log2 enrichment (interaction score)"},
      {"measurement": "binding signal", "setting": "PUM1 PUF domain R3-YRS", "value": "4.29 log2 enrichment (interaction score)"}
    ]},
    {"sequence": "GGCUAGAACUAGUGGAUCCCCCGGCGCCCGGCGGCUCGAGCCCGGGUAAGUGUAAAUCGUCUGCAUGCCGCCGGGCGCCAUGCCUGCAGGUCGACUCUAGAAAACAUG", "values": [
      {"measurement": "binding signal", "setting": "PUM1 PUF domain R1-YKR", "value": "8.91 log2 enrichment (interaction score)"},
      {"measurement": "binding signal", "setting": "PUM1 PUF domain R1-RRR", "value": "2.46 log2 enrichment (interaction score)"}
    ]},
    {"sequence": "GGCUAGAACUAGUGGAUCCCCCGGCGCCCGGCGGCUCGAGCCCGGGUAAGUGUAAAUUGUCUGCAUGCCGCCGGGCGCCAUGCCUGCAGGUCGACUCUAGAAAACAUG", "values": [
      {"measurement": "binding signal", "setting": "PUM1 PUF domain R1-RRR", "value": "2.49 log2 enrichment (interaction score)"}
    ]},
    {"sequence": "GGCUAGAACUAGUGGAUCCCCCGGCGCCCGGCGGCUCGAGCCCGGGUAAGCGUAAAUAGUCUGCAUGCCGCCGGGCGCCAUGCCUGCAGGUCGACUCUAGAAAACAUG", "values": [
      {"measurement": "binding signal", "setting": "PUM1 PUF domain R8-RHN", "value": "5.56 log2 enrichment (interaction score)"}
    ]},
    {"sequence": "GGCUAGAACUAGUGGAUCCCCCGGCGCCCGGCGGCUCGAGCCCGGGUAAGUGUAUAUAGUCUGCAUGCCGCCGGGCGCCAUGCCUGCAGGUCGACUCUAGAAAACAUG", "values": [
      {"measurement": "binding signal", "setting": "PUM1 PUF domain R4-CPL", "value": "1.78 log2 enrichment (interaction score)"},
      {"measurement": "binding signal", "setting": "PUM1 PUF domain R4-FGQ", "value": "3.63 log2 enrichment (interaction score)"}
    ]}
  ]
}
